hgDAF12 agonist = H. glycines DAF-12 receptor agonists, primary screen, cell-based, luminescence, HEK293, GAL4 fusion, UAS-luciferase. Nuclear hormone receptor DAF-12 (Heterodera glycines), GAL4 fusion. HEK293 GAL4-hgDAF12 UAS-luciferase reporter, agonist luminescence; normalized to butyrate control. activation, % at 6.8 µM. hit rate 1.8% among 370,000;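 active means activation above a cutoff set at the mean of all screened compounds plus 3 SD, cut at about 10% in these data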
hcDAF12 agonist = H. contortus DAF-12 nuclear receptor activators, primary screen, cell-based, luminescence, HEK293, lit1-tk-luc reporter; AID 652067, 2013; HEK293 hcDAF-12 lit1-tk-luc reporter; 0% DMSO, 100% Δ7-dafachronic acid; hit rate 1.4% among 370,000; activation, % at 6.8 µM;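 active means activation above the mean of all tested compounds plus 3 SD, cut at about 5.5% in these data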
DAX1 inh-1 = DAX1 (NR0B1) inhibitors, primary screen, cell-based, HEK293, Gal4-DAX1, luciferase luminescence; HEK293 Gal4-DAX1 luciferase reporter; inhibition, % at 6.75 µM; hit rate 0.99% among 340,000;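 active means inhibition above the mean over all tested compounds plus 3 SD, cut at about 4.2% in these data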;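 further: inhibition shows as a rise in luminescence from relieved DAX1 repression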
DAX1 inh-2 = DAX1 (NR0B1) inhibitors on StAR promoter, primary screen, cell-based, luminescence, SF-1 (NR5A1), full-length DAX-1. HEK293T StAR-luciferase reporter, SF-1/DAX-1 repression relief. inhibition, % at 6.8 µM. hit rate 1.1% among 370,000. AID 652010, 2013;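 active means inhibition above the mean over all tested compounds plus 3 SD, cut at about 3.6% in these data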;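 further: higher inhibition means more luminescence from relief of DAX-1 repression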
ssDAF-12 act = S. stercoralis DAF-12 nuclear receptor activators, primary screen, cell-based, luminescence, HEK293, GRIP1 co-expression, lit1-tk-luc | Nuclear hormone receptor DAF-12 (Strongyloides stercoralis) | HEK293 ssDAF-12/GRIP1 lit1-tk-luc reporter; % of 3 µM dafachronic acid response | activation, % at 6.8 µM | hit rate 1% among 370,000;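 active means activation above the mean over all tested compounds plus 3 SD, cut at about 0.9% in these data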
LXRb hcDAF ctr = LXR agonists, Gal4 luciferase reporter, confirmation, counter-screen for hcDAF-12 agonist project, cell-based, luminescence, HEK293, H. contortus campaign | AID 743027, 2013 | shares compounds with hcDAF12 agonist | activation, % at 6.8 µM | 3,400 tested, under 10 active | HEK293 Gal4-LXR tk-luc reporter, 24 h; normalized: DMSO 0%, positive control 100%;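 active means mean percent activation of the reporter above a cutoff set as the average over tested compounds plus their standard deviation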
Target sequence (P55055 whole entry, looked up, the tested form may be a part): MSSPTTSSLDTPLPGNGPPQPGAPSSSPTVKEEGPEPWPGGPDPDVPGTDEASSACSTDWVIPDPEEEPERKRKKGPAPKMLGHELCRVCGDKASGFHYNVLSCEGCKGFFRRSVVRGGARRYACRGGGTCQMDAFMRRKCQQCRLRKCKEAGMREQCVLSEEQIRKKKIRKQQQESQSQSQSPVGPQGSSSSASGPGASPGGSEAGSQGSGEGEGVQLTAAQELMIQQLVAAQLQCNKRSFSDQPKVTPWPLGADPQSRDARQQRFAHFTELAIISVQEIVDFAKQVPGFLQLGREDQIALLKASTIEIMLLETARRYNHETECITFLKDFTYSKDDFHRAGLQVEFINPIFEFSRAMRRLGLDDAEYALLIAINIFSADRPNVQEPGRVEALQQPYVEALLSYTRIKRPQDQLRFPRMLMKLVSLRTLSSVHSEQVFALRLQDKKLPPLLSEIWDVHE
hcDAF12 conf = H. contortus DAF-12 receptor agonists, confirmation, cell-based, luminescence, HEK293, lit1-tk-luc, triplicate | activation, % at 6.8 µM | hit rate 61% among 3,400 | shares compounds with hcDAF12 agonist | HEK293 hcDAF-12 lit1-tk-luc reporter; % of Δ7-dafachronic acid response | AID 743032, 2013;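 active means mean activation across triplicate tests above the threshold derived from the earlier primary screen, cut at about 5.5% in these data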
A number is an active result; - = inactive; . = no result shown. Shown are actives, neighbours in structure and some others; about 4.1% of the full set was active somewhere.

SMILES | hgDAF12 agonist | hcDAF12 agonist | DAX1 inh-1 | DAX1 inh-2 | ssDAF-12 act | LXRb hcDAF ctr | hcDAF12 conf
CC(C)CNC(=O)C1CCN(Cc2ccc(OCc3ccccc3)cc2)CC1 | - | 7.1 | - | - | - | - | -
CC(C)N(Cc1cn(Cc2ccccc2)nn1)S(=O)(=O)c1ccccc1Br | - | - | . | - | - | . | .
CCCCCCCCN1CCS(=O)(=O)N(Cc2ccc(C(F)(F)F)cc2)C(C(=O)OC)C1 (centres undefined) | - | - | . | - | - | . | .
Oc1ccccc1-c1csc(-c2ccccc2)n1 | 20 | 14 | 4.9 | - | 5.1 | - | 15
C[C@@H]1COc2cc(N3CCCC3)ccc2S(=O)(=O)N1C | - | - | . | - | - | . | .
CCC[C@H]1[C@@H](NC(=O)Nc2ccc3c(c2)OCO3)CC[C@@]23CCCN2C(=O)CCC[C@@H]13 | - | - | . | . | - | . | .
Cc1ccccc1N=Nc1c(O)[nH]c2ccccc12 | 11 | 6.6 | . | - | 2.2 | - | 16
Cc1cccc(C)c1OCc1cc(C(=O)N2CCCC2c2nonc2C)no1 (centres undefined) | - | - | - | - | - | . | .
O=C(OC12CCCN(C1)/C(=C/c1ccc(Cl)cc1)C2)C1CCCCC1 (centres undefined) | - | - | . | - | - | . | .
CN1CC(=O)N2[C@@H](C[C@]3(c4c[nH]c5ccccc45)c4ccccc4N(S(=O)(=O)c4ccccc4)[C@H]23)C1=O | - | 6.6 | . | . | - | - | -
Cc1ccc(NC(=O)Cc2c(Cl)cccc2Cl)cc1S(=O)(=O)N(C)C | - | 11 | - | - | - | - | -
CCC1CCC(N2CCN(c3cccc(OC)c3)CC2)CC1 (centres undefined) | - | 8.1 | - | - | - | - | -
COC(=O)C1CCN(c2nc3ccccc3nc2C(C#N)C(=O)NCCc2ccccc2)CC1 (centres undefined) | - | 8.2 | - | - | - | - | -
c1csc(C2Nc3ccccc3-c3nc4ccccc4n32)c1 (centres undefined) | - | - | - | - | - | . | .
CCn1nnnc1SCC(=O)Nc1ccc(OC)cc1 | - | - | - | - | - | . | .
C[C@H](O)[C@@H]1CN2CCc3c([nH]c4c(-c5ccc6c(c5)OCO6)cccc34)[C@@H]2C[C@@H]1N(C)C(=O)NC1CCCCC1 | - | - | . | - | - | . | .
NNc1nc2c(-c3ccc(Cl)cc3)nnn2c2ccccc12 | - | 8.1 | 5.8 | - | - | - | 13.7
Cc1nn(-c2ccc(Br)cc2)c(=O)c2ccccc12 | 10.7 | 11.1 | - | - | 1.7 | - | 10.9
COC(=O)C[C@@H]1CC[C@H]2[C@H](COc3ccc(NC(=O)Nc4ccc(C#N)cc4)cc3C(=O)N2C)O1 | - | - | . | - | - | . | .
O=C1c2ccccc2S(=O)(=O)c2cc(N3CCOCC3)ccc21 | - | 6.6 | - | - | - | - | -
Cc1ccccc1N1CCN(C(=O)CCn2nnc3ccccc32)CC1 | 13 | 8.5 | . | - | - | - | 6.4
CC(=O)c1ccc2c3c(cccc13)C(=O)N(CCc1ccccc1)C2=O | - | 8.4 | - | - | 3.0 | - | 9.7
Cc1ccc(C(=O)Nc2nc(-c3ccccn3)cs2)o1 | - | - | - | - | - | . | .
O=c1c2ccccc2[nH]c(=S)n1CCc1ccccc1 | - | 8.1 | - | - | - | - | 5.7
O=C(/C=C/Nc1ccccc1O)c1ccco1 | - | - | - | - | - | . | .
SMILES | hgDAF12 agonist | hcDAF12 agonist | DAX1 inh-1 | DAX1 inh-2 | ssDAF-12 act | LXRb hcDAF ctr | hcDAF12 conf
COc1ccc(C2c3[nH]c4ccccc4c3CCN2C(=O)c2ccc(=O)n(C)n2)c(F)c1 (centres undefined) | - | 6.9 | - | - | - | - | -
COc1c(Cl)cccc1-c1cn2ccccc2n1 | 13 | 7.3 | - | - | - | - | 7.7
Cc1ccc(-c2nc3cccnc3s2)cc1NS(=O)(=O)c1ccc2c(c1)OCCO2 | - | - | - | - | - | . | .
O=C(NCCc1c[nH]c2ccccc12)c1cnccn1 | - | 6.7 | - | - | 3.4 | - | -
Cc1ccc(N2C(=O)c3ccccc3C2Nc2cccnc2)nc1 (centres undefined) | - | - | - | - | - | . | .
Cc1ccc(Nc2nc3ccccc3nc2-n2nc(C)cc2C)cc1 | - | 8.8 | - | - | - | - | -
COC(=O)C1=NN(c2ccccc2OC)C2C(=O)N(c3ccccc3OC)C(=O)C12 (centres undefined) | - | 7.2 | - | - | - | - | -
C[C@H]1CN([C@@H](C)CO)C(=O)c2c(c3ccccc3n2C)-c2ccccc2CO[C@H]1CN(C)C(=O)Nc1cccc(F)c1 | - | - | . | - | - | . | .
Nn1c(SCC(=O)Nc2ccc(Br)cn2)nnc1-c1n[nH]c2c1CCC2 | - | - | . | - | - | . | .
CCOc1ccc(NC(=O)Nc2cccs2)cc1 | 10.7 | 7.3 | - | - | - | - | -
Fc1ccc(-c2ncc3ccccn23)cc1 | - | - | - | - | - | . | .
Brc1ccc(-c2nnc(-c3ccco3)o2)cc1 | - | - | - | - | - | . | .
C=CCn1c(COc2ccc(CC)cc2)nnc1SC/C(O)=C(\C#N)c1nc2ccccc2[nH]1 | - | 8.2 | - | - | - | - | 6.1
Cc1occc1C(=O)N/N=C/C(Br)=C\c1ccccc1 | 11 | 8.8 | - | - | - | - | -
Cc1ccc2nc(NC(=O)c3ccco3)sc2c1 | - | - | - | - | - | . | .
Cc1occc1C(=O)N/N=C/c1ccc(N(C)C)cc1 | - | 7.3 | - | - | - | - | 7.2
C[C@H](O)[C@@H]1C(=O)N2CCc3c([nH]c4c(-c5ccc6c(c5)OCO6)cccc34)[C@@H]2C[C@@H]1N(C)C(=O)NC1CCCCC1 | - | - | . | - | - | . | .
Cn1c(C(=O)Nc2ccccc2)cc2sccc21 | 11.1 | 7.0 | - | - | 1.4 | - | 11.7
O=C(c1cc2c(c(-c3cccc(-c4ccc(F)cc4)c3)n1)[C@H](CCO)N(C(=O)c1ccc3c(c1)OCO3)C2)N1CCOCC1 | - | - | . | - | - | . | .
O=C(NN1CCOCC1)c1cc(Cl)ccc1Cl | - | - | - | - | - | . | .
OC1CCC(Nc2ccn3nc(-c4cccc(Cl)c4)cc3n2)CC1 (centres undefined) | - | - | . | - | - | . | .
CCOC(=O)c1nn(-c2ccc(C)cc2)cc1C(=O)c1ccccc1 | 12.5 | 6.9 | - | - | - | - | 5.7
O=C(O)/C=C/C(=O)NNC(=O)c1ccc(Cl)cc1Cl | - | - | - | - | - | . | .

Screening data (PubChem)
